Rows were chosen to be rich in hits. Some 2.6% of all compounds tested hit in one or more screens of this group.
PHOSPHO1 block = PHOSPHO1 (human) inhibition; Q8TCT1; recombinant PHOSPHO1, absorbance phosphatase assay; inhibition, % at 13.3 µM; actives 1.1% (n = 290,000); in the data active = inhibition above about 60%
Target sequence (Q8TCT1 whole entry, looked up): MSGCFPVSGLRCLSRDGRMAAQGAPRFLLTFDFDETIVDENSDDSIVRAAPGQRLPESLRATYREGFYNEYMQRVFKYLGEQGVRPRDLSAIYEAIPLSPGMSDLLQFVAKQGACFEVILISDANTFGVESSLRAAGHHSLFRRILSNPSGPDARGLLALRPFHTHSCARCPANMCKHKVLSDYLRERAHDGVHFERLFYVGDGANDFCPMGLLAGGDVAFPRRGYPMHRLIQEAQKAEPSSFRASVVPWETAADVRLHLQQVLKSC
CRFBP-R2 block = CRF-BP/CRF-R2 complex antagonism. HEK293 CRF-R2/CRF-BP, CRF-induced calcium fluorescence. inhibition, % at 11.8 µM. actives 0.59% (n = 350,000);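 active = inhibition of the ligand-induced calcium signal above about 50% at the single tested concentration, limit read from the data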
PABP1 MLLE inh = inhibitors of microRNA-mediated deadenylation, human PABP1 MLLE binding; GST-MLLE / FITC-PAM2 fluorescence polarization; actives 0.36% (n = 360,000); P11940; inhibition, % at 20 µM; in the data active = inhibition above about 35%, passing the limit was not always enough;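 note: plate controls were DMSO wells with GST-MLLE for no effect and wells lacking GST-MLLE protein for full effect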
eIF4H inh = inhibitors of RNA binding by human eIF4H | Q15056 | eIF4H fluorescence polarization binding assay | inhibition, % at 35 µM | actives 0.94% (n = 290,000) | AID 2012;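 note: calls also rest on retests at 20 µM and on dose response follow-up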
PABP polyA inh = PABP-poly(A) binding inhibition. P11940. PABP-poly(A) RNA binding, fluorescence polarization. inhibition, % at 35 µM. actives 1% (n = 290,000);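 note: calls also rest on retests at 20 µM and on dose response follow-up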
* hit, by the source's call; . = no result shown; + = active, no number. Unless noted, the rule behind the calls is not given here.

SMILES	PHOSPHO1 block	CRFBP-R2 block	PABP1 MLLE inh	eIF4H inh	PABP polyA inh
O=C1CSC(=S)N1c1ccccc1	.	-15	5	.	.
CCOC(=O)c1c(C)n(C)c2ccc(OC)c([N+](=O)[O-])c12	44	32	1	-1	1
Cc1cc(=O)n2nc(N3CCCC(C(=O)Nc4cccc(C)c4C)C3)sc2n1 (centres undefined)	.	.	-28	.	.
O=C(O)CCNC(=O)OCC1c2ccccc2-c2ccccc21	24	60*	-7	10	-6
O=C(O)c1ccc2c3c(cccc13)C(=O)N(c1ccccc1)C2=O	36	-5	0	81	-14
S=C(c1ccc(N2CCCC2)cc1)N1CCCCC1	14	-6	3	-4	0
COc1ccc(-c2c(C)nn3c(N4CCCCCC4)cc(C)nc23)cc1OC	33	56*	6	4	9
Cn1c(N)c(C(=O)Nc2ccc3ccccc3c2)sc1=S	96*	5	1	1	-3
CC1(C(=O)NCc2cccs2)CCN1CCc1ccccc1 (centres undefined)	.	.	7	.	.
O=C(c1ccccc1)c1ccc(O)c(O)c1O	.	14	28	.	.
c1ccc(CSc2nnc(-c3cccs3)n2Cc2ccco2)cc1	-7	25	-36	3	9
COc1ccc(C(=O)Nn2cnnc2)cc1OC	46	1	1	89*	72*
COc1cc(NC(=O)CSc2ccc(-c3ccco3)nn2)cc(OC)c1	51	8	19	60*	-2
COc1cccc(/C=N/NC(=O)c2ccc(-n3cnnn3)cc2)c1	.	9	-2	.	.
O=C1NC(=S)CN1c1ccccc1	15	6	57*	13	4
Cc1ccc(S(=O)(=O)N(CC(=O)Nc2ccccc2C(=O)O)c2cccc(Cl)c2C)cc1	-7	50*	2	18	-6
N=c1c(C(=O)NCc2ccco2)cc2c(=O)n3ccccc3nc2n1Cc1ccccc1	-51	9	-19	77*	69*
O=C(O)COc1ccccc1/C=N/NC(=O)c1cccc(S(=O)(=O)N2CCOCC2)c1	32	28	3	2.2*	79
CCCc1n(CC(O)COC2CCCCC2)c2ccccc2[n+]1C (centres undefined)	24	24	-119	4	72*
CCSC1(SCC)N=C(N)C2(C#N)C(c3ccccc3)NC3=C(CCC3)C12C#N (centres undefined)	-18	1	2	72*	75*
COc1cc2c(cc1NC(=O)c1ccc(C)c([N+](=O)[O-])c1)oc1ccccc12	-21	-1	-15	+	87
CS(=O)(=O)c1cccc(C(=O)OCC(=O)NC(=O)Nc2ccccc2F)c1	.	12	-13	.	.
CC(C)N=C(NC#N)SCc1ccccc1F	10	6	-7	-8	-8
COc1ccc(CCNC(=O)c2cc3c(=O)n4cccc(C)c4nc3n(Cc3ccco3)c2=N)cc1OC	-10	31	1	63*	28
O=C(COc1ccc(S(=O)(=O)NC2CCCCC2)cc1Cl)NCC1CCCO1 (centres undefined)	4	-4	-4	0	7
SMILES	PHOSPHO1 block	CRFBP-R2 block	PABP1 MLLE inh	eIF4H inh	PABP polyA inh
CCOc1ccc2c(c1)/C(=N/N1C(=O)c3ccccc3C1=O)C(=O)N2	-10	105*	-16	7	-6
CCn1cnc2c(Nc3cc(F)cc(F)c3)nc(C#N)nc21	.	-10	-6	.	.
Cc1cc(C)c(S(=O)(=O)/N=C2\C=C(Nc3ccc(C(=O)O)cc3)C(=O)c3ccccc32)c(C)c1	28	31	8	60*	54*
COc1ccc2c(c1)c1nc3ccccc3nc1n2Cc1ccc(OC(C)C)c(OC)c1	-67	-31	-6	78*	+
CCN(CC)CCOC(=O)C(c1ccccc1)c1ccccc1	13	-6	-11	-8	-1
CC(=O)Nc1ccc(CN(C)c2c(C)nc3ccc(C(=O)N(C)Cc4ccco4)cn23)cc1	.	.	-18	.	.
Cc1ccc(NC(=O)C2=C(O)c3sccc3N(C)S2(=O)=O)cc1	29	35	-6	-14	2
CCc1cc(C(=O)Nc2nc(-c3ccccn3)cs2)sc1C	.	4	-21	.	.
CCn1c(NC(=O)Nc2cccc(C)c2C)cc2sccc21	17	-3	-10	87*	90*
CCOc1ccc(-c2csc(NNC3=NCCCCC3)n2)cc1	37	-4	37*	15	17
Cc1ccc2c(c1)-c1c(ssc1=S)C(C)(C)N2C(=O)CSC1=NCCS1	0	-31	32	-1	-6
O=C(Nc1ccc(Oc2ccccc2)nc1)[C@H]1O[C@@H](n2ccc(=O)[nH]c2=O)[C@H](O)[C@@H]1O	.	.	-7	.	.
COc1cc(-c2nn3c(COc4ccccc4)nnc3s2)cc(OC)c1OC	74*	-12	22	4	-4
CCc1noc(C)c1C(=O)N1CCN(S(=O)(=O)c2ccccc2C(F)(F)F)CC1	.	3	88*	.	.
c1ccc(CN2CCC(=NNc3nc4ccccc4[nH]3)CC2)cc1	-6	-5	-31	26	9
CN1CC=C2C(C#N)=C(N)C(C#N)(C#N)C(c3cccc(Cl)c3Cl)C2C1 (centres undefined)	51	-54	55	122*	116
Cc1ccc2cccc(Oc3ncnc4scc(-c5ccccc5)c34)c2n1	-2	66*	-4	-6	-2
CC(C)(C)c1cc(NC(=O)C2(C)CCN2C(=O)c2ccccc2CCc2ccccc2)no1 (centres undefined)	.	.	1	.	.
CCOC(=O)c1c(-c2ccco2)csc1N	80*	12	18	25	30
O=C(O)c1ccc(NC2=C/C(=N/S(=O)(=O)c3ccccc3)c3ccccc3C2=O)cc1	-23	17	21	9	22
COc1cc(/C=N/NC(=O)CSc2n[nH]c(=O)[nH]c2=O)cc(OC)c1O	-5	-9	6	13	52*
COc1cc(C[C@H](C)[C@H](C)Cc2ccc3c(c2)OCO3)ccc1O	26	59*	-46	-13	-8
Cc1cc2nccc(-c3ccccn3)n2n1	41	5	-6	-1	0
Cc1sc2ccc3sccc3c2[n+]1C	25	-65	-34	7	54*
CC12CC(c3ccccc3O1)N(C(=O)c1ccco1)C(=S)N2c1ccc(F)cc1 (centres undefined)	71*	-13	-12	-8	-8
SMILES	PHOSPHO1 block	CRFBP-R2 block	PABP1 MLLE inh	eIF4H inh	PABP polyA inh
CCN(CC)c1ccc(/C=N/n2c(-c3ccccc3Br)n[nH]c2=S)cc1	32	-11	-17	16	-6
COCCn1cnc2c(c1=O)c1nc3ccccc3nc1n2/N=C/c1cccc(OC)c1	8	57*	7	-2	-4
C[C@H]1CN([C@@H](C)CO)S(=O)(=O)c2ccc(/C=C/c3ccccc3)cc2O[C@H]1CN(C)C(=O)NC1CCCCC1	.	4	-12	.	.
Cc1ccc(-n2c(C)cc(C(=O)CN3CCOCC3)c2C)cc1C	20	-12	-6	+	67*
COc1ccc2[nH]c3c(c2c1)CCN1C(=O)C(CC(=O)NC(C)(C)C)C[C@H](C(=O)N2CCCCC2)[C@@]31CCc1ccccc1 (some centres undefined)	.	18	-2	.	.
COc1ccccc1N(C(C)=O)C1=C(Cl)C(=O)c2ccccc2C1=O	.	-101	39*	.	.
